BoNT A protease – blocks Botulinum neurotoxin A light chain protease; inhibition, % at 10 µM; multiplex microsphere protease substrate cleavage, flow cytometry; actives 0.17% (n = 360,000)
Anthrax LF inh2 – inhibitors of Bacillus anthracis lethal factor protease. P15917. multiplex microsphere protease cleavage assay, LF. inhibition, % at 10 µM. actives 0.12% (n = 360,000). AID 588501
Autofluor counter – counter-screen for toxin protease inhibitors: compound fluorescence | compound autofluorescence counterscreen, microsphere flow cytometry; active compounds read high | fluorescence intensity (test concentration not listed) | actives 3.1% (n = 360,000); in the data active means fluorescence intensity above about 16000; inconclusive means no clear call, values can overlap the other calls
BoNT-F LC inh – blocks Botulinum neurotoxin F light chain protease | actives 0.22% (n = 360,000) | inhibition, % at 10 µM | Multiplex microsphere protease cleavage assay, flow cytometry; in the data active means inhibition above about 35%, passing the limit was not always enough; inconclusive means no clear call, values can overlap the other calls
PfHsp40 yeast – rescue of PfHsp40-mediated yeast toxicity. S. cerevisiae expressing PfHsp40, growth rescue, ATP luminescence. growth rescue, % at 12.5 µM. actives 0.68% (n = 340,000); in the data active means growth rescue above about 28%, passing the limit was not always enough; inconclusive means no clear call, values can overlap the other calls;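 further: yeast W303a lacking pdr1 and pdr3 grown in galactose medium; growth measured after three days at 30 °C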
MazF activator – MazEF (E. coli) toxin RNase activation; P0AE70; FAM/BHQ RNA-DNA oligo cleavage fluorescence, 5 h; activation, % at 20 µM; actives 0.32% (n = 350,000); AID 504720; in the data active means activation above about 50%
Target sequence (P0AE70 whole entry, looked up): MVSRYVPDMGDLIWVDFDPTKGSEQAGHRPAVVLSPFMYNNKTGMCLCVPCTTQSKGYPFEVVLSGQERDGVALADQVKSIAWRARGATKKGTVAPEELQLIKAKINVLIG
Of the large screens only hits and unclear results are named; the others gave an inactive call. Most compounds without a hit are left out; they make up all but 4.3% or so of the library. Unless noted, no stated cut-off is given here; in the data, active means inhibition above about 30%; inconclusive means no clear call, values can overlap the other calls; inactive means below that.

CN1C(=O)S/C(=C/c2cccnc2)C1=O	Autofluor counter 21884
COCCn1nnnc1C(c1cc2ccc(OC)cc2[nH]c1=O)N1CCN(C2CCCCC2)CC1 (stereo unspecified)	none
c1ccc(C2OCCN2c2ccccc2)cc1 (stereo unspecified)	none
COc1ccc(-c2nnc3ccc(SC)nn23)cc1	Autofluor counter 17068
Cc1nn(Cc2ccccc2)c(Cl)c1C(=O)NCc1ccc(C)n1C	BoNT A protease inconclusive, Autofluor counter 19508
O=C1CC(SCCc2nc3ccccc3[nH]2)C(=O)N1c1ccc(F)cc1 (stereo unspecified)	none
CC(C)Cn1c(=O)n(C)c(=O)c2[nH]cnc21	PfHsp40 yeast 37.3
COc1cccc(NC(=O)COC(=O)CCSc2ccccc2)c1	none
CCc1ccc(-c2cn(C3CCCCC3)c(=S)[nH]2)cc1	PfHsp40 yeast 91
Cc1ccccc1C(O)c1ccccn1 (stereo unspecified)	Autofluor counter 24308
CNC(=O)c1ccsc1NC(=O)CS(=O)(=O)c1ccc(F)cc1	none (no result: PfHsp40 yeast)
C=CCN1C(=O)C(CC(=O)Nc2ccc(OC)cc2)N(Cc2ccco2)C1=S (stereo unspecified)	BoNT A protease inconclusive, Autofluor counter 22980
O=C(Nc1ccsc1C(=O)N1CCCCCC1)c1ccccc1	Autofluor counter 16715
COc1ccc(-n2cc(C(=O)O)c3ccccc3c2=O)cc1	Autofluor counter 16517
Cc1ccc(C(=O)CCC(=O)OC(C)C(=O)NC2CCCCC2C)cc1 (stereo unspecified)	none
O=C(CSc1nnc(-c2cccs2)n1-c1ccccc1)N1CCCC1	Autofluor counter 21472
CCOC(=O)[C@H]1[C@H]2COc3cc(OC)ccc3[C@@H]2N2C(=O)N(c3cccc(Cl)c3)C(=O)[C@@]12C	none
O=C(c1ccc(-n2cccn2)cc1)N1CCN(c2ncccc2C(F)(F)F)CC1	none
CCN1C(c2ccccc2)=C(c2ccccc2)S/C1=C/C=C1\SC(=S)N(C)C1=O	BoNT A protease 141, Anthrax LF inh2 41
CSc1nc(N(C)CCO)c2sc3nc(-c4ccco4)c4c(c3c2n1)CCC4	BoNT A protease inconclusive, Autofluor counter 22092
Cc1nn(C)c(C)c1/C=C/C(=O)c1ccccc1	Autofluor counter 24377
Fc1ccccc1COc1ccc(Br)cc1CNCc1cccnc1	none
COc1ccc(C(=O)NC(=S)NNC(=O)[C@H]2C[C@@H]2c2ccccc2)cc1OC	PfHsp40 yeast 66 (no result: BoNT A protease, Anthrax LF inh2, Autofluor counter, BoNT-F LC inh)
CCOC(=O)CSc1nc(C)c(C(C)=O)cc1C#N	Autofluor counter 23558
N#Cc1cc2c(nc1SCC(=O)Nc1ccc(Cl)cc1)C1CCN2CC1	none
CCOc1ccccc1-n1c(SCC(=O)NC)nnc1-c1ccco1	Autofluor counter 17639
CCC(SC1=N/C(=C/c2ccccc2)C(=O)N1c1ccccc1)C(=O)Nc1cc(C)on1 (stereo unspecified)	none
COCCNC(=O)c1cc2c(=O)n3cccc(C)c3nc2n(Cc2ccncc2)c1=N	none
CCOC(=O)Cc1cc(=O)n(-c2nc3ccccc3s2)[nH]1	PfHsp40 yeast 139.7
Nn1c(SCC(=O)Nc2ccc3c(c2)OCO3)nnc1-c1cccc(Cl)c1	none
Cc1nc2ncnn2c(C)c1CCC(=O)Nc1csc(N)n1	BoNT A protease inconclusive, Autofluor counter 18816
CCOC(=O)c1sc(Nc2nc(OC)cc(OC)n2)nc1C	none (no result: BoNT A protease, Anthrax LF inh2, Autofluor counter, BoNT-F LC inh, PfHsp40 yeast)
CCCn1ncc(OC)c(Cl)c1=O	Autofluor counter 21990
COC(=O)c1ccccc1S(=O)(=O)Oc1ccc(-c2ccc(C(=O)O)cc2)cc1	BoNT-F LC inh 37
COc1cc(/C=C/C(=O)OCC(=O)N2CCCC2)ccc1OCC#N	none
Nc1c(C(=O)Nc2ccccc2)sc2nc3c(c(-c4ccco4)c12)CCCC3	none
CN(Cc1cc([N+](=O)[O-])ccc1Cl)C(=O)C[n+]1ccccc1	none
CCN(c1cccc(C)c1)S(=O)(=O)c1ccc2c(c1)oc(=O)n2C	none
Cc1ccc2nc(N3C(=O)C(O)=C(C(=O)c4ccco4)C3c3ccc(O)cc3)sc2c1 (stereo unspecified)	none (no result: MazF activator)
CC(=O)c1c(C)[nH]c(C(=O)CSc2nnc(-c3ccco3)n2Cc2ccccc2)c1C	Autofluor counter 16352
CCCCOC(=O)Nc1nnc(COc2ccccc2)s1	Autofluor counter 16850
Nn1c(SCC(=O)Nc2ccc(F)cc2)nnc1C1CCCCC1	BoNT A protease inconclusive, Autofluor counter 21577
CCNc1nc2cccnc2s1	BoNT A protease inconclusive, BoNT-F LC inh inconclusive
COC(=O)CSc1cc(C(F)(F)F)nc(-c2ccccn2)n1	none
Cc1cc(OCC(=O)N(Cc2ccco2)C2CCS(=O)(=O)C2)ccc1Cl (stereo unspecified)	BoNT-F LC inh inconclusive (no result: PfHsp40 yeast)
C=CCn1c(Sc2nc(C)cs2)nc2c1c(=O)[nH]c(=O)n2C	Autofluor counter 23702
NC(=O)c1cccc2ccccc12	none
CCn1ncc(Cl)c1C(=O)Nc1cc(Cl)ccc1Cl	Autofluor counter 22800
O=c1cc(CN2CCN(C/C=C/c3ccccc3)CC2)c2cc(O)c(-c3ccccc3)cc2o1	none
COc1cc(/C=C2\SC(=O)N(CCNC(=O)c3c(C)noc3C)C2=O)cc(OC)c1OC	none
COCCCC1CCN(C(=O)CCc2nnc(CCCCc3ccccc3)o2)CC1	none
CCC1=NN(C(=O)c2cccc(Br)c2)C(O)(c2ccc(Br)cc2)C1 (stereo unspecified)	PfHsp40 yeast 91.2
CCc1ccc2c(c1)[C@]1(C(=O)N2)[C@@H]2C(=O)N(Cc3ccccc3)C(=O)[C@@H]2[C@@H]2CCCN21	Autofluor counter 21738
CCn1ccnc1C(O)(c1ccccc1)c1ccccc1	BoNT-F LC inh inconclusive
Cc1cc2n(n1)C(c1ccccc1)Nc1ccccc1-2 (stereo unspecified)	Autofluor counter 16831
Cn1c(=O)c2[nH]cnc2n(C)c1=O	none
N#Cc1ccc(OCC(=O)Nc2ccc(N3CCCC3)cc2)cc1	none
O=C(N/C(=C/c1cccc([N+](=O)[O-])c1)C(=O)N1CCOCC1)c1ccccc1Br	none
CCC(=O)N1CCN(c2ccc(Cl)cc2NC(=O)c2ccc(N3CCCC3)c([N+](=O)[O-])c2)CC1	Autofluor counter 18754
O=C(O)c1ccc(N2C(=O)CC(N3CCN(c4ccc(Cl)cc4)CC3)C2=O)cc1 (stereo unspecified)	BoNT-F LC inh inconclusive
CCOC(=O)C1=CCN(S(=O)(=O)c2ccccc2Cl)C1c1cccc(Cl)c1 (stereo unspecified)	none (no result: PfHsp40 yeast, MazF activator)
O=C(CNCC1CCCO1)Nc1ccccc1N1CCOCC1 (stereo unspecified)	Autofluor counter 22897
O=c1[nH]n(-c2ccc(Cl)cc2)c(=O)c(Cl)c1Cl	BoNT A protease inconclusive, Autofluor counter 21602
Cn1nc(C(F)(F)F)cc1-c1ccc(/C=C(\C#N)C(=O)c2ccccc2)s1	Anthrax LF inh2 inconclusive, MazF activator 782
COc1ccc(CN2C(=O)C(CC(=O)NCCc3ccccn3)CC(C(=O)N(C(C)C)C(C)C)=C2C)cc1 (stereo unspecified)	none (no result: PfHsp40 yeast)
O=C1CCC(C(=O)OCc2c(Cl)cccc2Cl)N1 (stereo unspecified)	Autofluor counter 20438
COc1cc2c(cc1OC)C(=O)CCC2	none
O=C1N=C(N2CCOCC2)S/C1=C\c1ccc(-c2ccccc2Cl)o1	MazF activator 61

High-throughput results (PubChem BioAssay)
